Screening data as filed in PubChem.
HDAC3 inh: human HDAC3 inhibition; AID 2718; inhibition, % at 8.3 µM; recombinant HDAC3, fluorogenic peptide/trypsin coupled, fluorescence; 320,000 compounds, 0.15% hits; O15379; in the data active means inhibition above about 26%, passing the limit was not always enough
ERp5 inh: ERp5 (human) disulfide isomerase inhibition; ERp5 insulin aggregation, absorbance 650 nm, 90 min; 350,000 compounds, 0.05% hits; inhibition, % at 9.99 µM; Q15084;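 active means mean replicate inhibition above about 25%, with every replicate also reaching it, limit read from the data, passing the limit was not always enough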
Target sequence (Q15084 whole entry, looked up): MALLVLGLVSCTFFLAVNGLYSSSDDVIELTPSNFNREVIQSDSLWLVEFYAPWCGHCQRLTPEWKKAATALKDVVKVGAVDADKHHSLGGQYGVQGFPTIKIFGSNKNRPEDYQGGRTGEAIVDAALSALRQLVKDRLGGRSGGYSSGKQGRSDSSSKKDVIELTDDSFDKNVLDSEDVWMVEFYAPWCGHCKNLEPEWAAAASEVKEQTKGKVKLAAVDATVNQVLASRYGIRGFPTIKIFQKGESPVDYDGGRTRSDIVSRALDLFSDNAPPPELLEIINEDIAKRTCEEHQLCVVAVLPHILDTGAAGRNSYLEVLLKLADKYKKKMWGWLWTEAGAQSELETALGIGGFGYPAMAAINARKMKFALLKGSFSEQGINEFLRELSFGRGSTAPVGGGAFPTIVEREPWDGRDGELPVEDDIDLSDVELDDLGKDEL
PDI inh: PDI (human) enzyme inhibition | 350,000 compounds, 0.052% hits | inhibition, % at 10 µM | P07237 | PDI insulin aggregation turbidity, A650, 90 min;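 active means mean inhibition across replicates of 30% or more, whatever share of single replicates reach that level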
SIRT5 block: blocks human SIRT5 desuccinylation of peptide | Q9NXA8 | Purified SirT5, succinyl-peptide AMC, trypsin-coupled fluorescence | inhibition, % at 15 µM | 330,000 compounds, 1.1% hits | AID 652115; in the data active means inhibition above about 15%
ERAP1 inh: ERAP1 (human) enzyme inhibition. Q9NZ08. recombinant ERAP1, Leu-AMC fluorescence, 60 min. inhibition, % at 10.7 µM. 340,000 compounds, 0.15% hits. AID 652197;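 active means mean replicate inhibition of at least 30%, or all replicates individually reaching that 30% level; inactive means mean below 30% and not every replicate reaching it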;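 further: 0% = neutral control wells and 100% = L-leucinethiol positive control wells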
Numbers without * were called inactive; / = no result shown; ! = not active in a repeat. Many of the other results were omitted from the sample, so hits are more common in it than they were.

SMILES	HDAC3 inh	ERp5 inh	PDI inh	SIRT5 block	ERAP1 inh
CC1CCN(S(=O)(=O)c2ccc(C(=O)N(C)C3CCS(=O)(=O)C3)cc2)CC1 (stereo not drawn)	-7	12	2	25*	-1
c1ccc(COc2cccc(-c3cc4nc(NCCOc5ccccc5)ccn4n3)c2)cc1	/	6	20	/	-1
O=S(=O)(c1ccc(F)cc1)N1CCN(Cc2cc3c(cc2Br)OCCO3)CC1	-2	8	-2	-2	0
COc1ccc(S(=O)(=O)N(C)C[C@@H]2Oc3c(NC(=O)c4cnccn4)cccc3C(=O)N([C@H](C)CO)C[C@@H]2C)cc1	/	1	/	-2	2
O=C(COC(=O)c1cc(Cl)ccc1[N+](=O)[O-])NC1CC1	1	7	0	16*	-1
O=C([C@H]1[C@H](CO)[C@H]2Cn3c(ccc(C4=CCCC4)c3=O)[C@@H]1N2C(=O)c1cccnc1)N1CCOCC1	/	0	/	-3	-1
O=C(NCCc1ccccc1)C1c2ccccc2C(=O)N1Cc1cccs1 (stereo not drawn)	1	-5	3	34*	/
Cc1c(-n2cc(C(=O)c3cc(Br)ccc3O)cc(C#N)c2=O)c(=O)n(-c2ccccc2)n1C	-10	/	35*	/	/
O=C1C(=C(I)I)c2ccccc2-c2ccccc21	/	-2	0	-3	36*
CC1=NOC(=O)/C1=C\c1ccc(-c2ccc(Cl)c(C(=O)O)c2)o1	/	1	9	22*	-57
NC(=O)CCN1CCC(c2nc3ccccc3s2)CC1	5	1	10	24*	-4
O=C(Cc1ccncc1)NCC[C@@H]1CC[C@H](NC(=O)Nc2ccc(F)cc2)[C@H](CO)O1	/	-6	/	2	-1
Cc1cc(C)n2nc(C(=O)Nc3ccc(S(=O)(=O)N4CCCC4)cc3)nc2n1	-1	0	2	-4	1
C[C@@H]1CN([C@H](C)CO)C(=O)c2cc(/C=C/c3ccccc3)cnc2O[C@H]1CN(C)Cc1ccccc1	/	9	/	0	3
Cc1noc(C)c1CSCC(=O)Nc1ccccc1N1CCCC1	/	-2	-3	16*	-1
C/C(=N\NC(=O)C1CC1(c1ccccc1)c1ccccc1)c1cccc([N+](=O)[O-])c1 (stereo not drawn)	0	0	-2	15*	1
COc1ccc2c3c(n(C)c2c1)[C@H](CO)N(Cc1ccncc1)CC31CCN(C(=O)C2CCCCC2)CC1	/	-1	/	6	-3
COc1ccccc1C(=O)NNC(=O)C12CC3CC(CC(C3)C1)C2	1	1	-3	-4	0
COc1cccc(-c2ccc([C@H]3[C@@H](CO)N(C(C)=O)C34CN(C(C)=O)C4)cc2)c1	/	3	/	0	0
Cc1noc(C)c1NC(=O)Nc1ccc2c(c1)C(=O)N([C@H](C)CO)C[C@@H](C)[C@@H](CN(C)Cc1ccccc1)OCCCC[C@H](C)O2	/	4	/	-1	1
CC(C)[C@@H](C)NC(=O)N(C)C[C@@H]1OCc2ccccc2-c2c(n(C)c3ccccc23)C(=O)N([C@@H](C)CO)C[C@@H]1C	/	-3	/	19*	2
CN(C)CC#Cc1ccc([C@@H]2[C@H](CO)N3CCCCN(C(=O)CN(C)C)C[C@@H]23)cc1	/	6	/	0	0
COc1ccc(NC(=O)Nc2ccc3c(c2)C(=O)N([C@H](C)CO)C[C@@H](C)[C@@H](CN(C)Cc2ccc(C(=O)O)cc2)OCCCC[C@@H](C)O3)cc1	/	-1	/	2	-15
O=C(C[C@H]1CC[C@H]2[C@@H](COC[C@H](O)CN2CC2CCCCC2)O1)NCc1ccc(F)cc1	/	-2	/	2	0
CC=Cc1ccc2n(c1=O)C[C@H]1[C@H](CO)[C@@H](C(=O)NCC3CC3)[C@@H]2N1C(=O)C1CC1 (mixture of isomers)	/	2	/	-16	0
SMILES	HDAC3 inh	ERp5 inh	PDI inh	SIRT5 block	ERAP1 inh
COc1ccc(NC(=O)Nc2ccc3c(c2)C(=O)N([C@H](C)CO)C[C@@H](C)[C@@H](CN(C)Cc2ccc(C(=O)Nc4ccccc4N)cc2)O3)cc1	/	-11	/	7	0
O=c1[nH][nH]c2c([N+](=O)[O-])ccc(F)c12	/	4	/	/	5
C[C@@H]1CN([C@@H](C)CO)C(=O)c2cccc(NC(=O)c3ccc(-c4nccs4)cc3)c2O[C@@H]1CN(C)Cc1ccc(C(F)(F)F)cc1	/	-1	/	26*	1
CC1=C(C#N)c2nc(N)c(C#N)c(C)c2/C1=C\c1ccc(OCC(=O)O)c(Cl)c1	5	-9	8	19*	-2
COc1ccc(S(=O)(=O)N(C)C[C@H]2Oc3ccc(NC(=O)CCCN(C)C)cc3CC(=O)N([C@@H](C)CO)C[C@@H]2C)cc1	/	7	/	-5	0
NC(=O)C[N+]1(CC#CC(O)(c2ccccc2)c2ccccc2)CCCC1	9	1	-8	-2	47*
C[C@@H]1CN([C@@H](C)CO)C(=O)c2cc(C#CC3CCCC3)cnc2O[C@@H]1CN(C)C(=O)Cc1ccccn1	/	2	/	3	0
C[C@H](CO)N1C[C@H](C)[C@@H](CN(C)CC2CCCC2)Oc2cc(Br)ccc2S1(=O)=O	/	1	/	16*	-2
CCN(CC)N=Nc1ccc(S(N)(=O)=O)cc1	9	4	16	18*	1
C[C@@H]1CN([C@H](C)CO)C(=O)c2cc(NS(=O)(=O)c3cccs3)ccc2O[C@@H](C)CCCCO[C@@H]1CN(C)C(=O)C1CCCCC1	/	-5	/	6	-7
COC(=O)CS(=O)(=O)c1nnc([C@H](Cc2ccccc2)NC(=O)OC(C)(C)C)o1	55*	/	-2	/	/
O=C(O)c1cccc(NC2=C(Cl)C(=O)c3ccccc3C2=O)c1	/	3	7	112*	5
O=c1c2ccccc2sn1-c1ccc(F)cc1	3	5	1	/	52*
C[C@@H]1CN([C@H](C)CO)C(=O)c2cccc(NC(=O)c3ccc(-c4nccs4)cc3)c2O[C@@H]1CN(C)Cc1ccc(Oc2ccccc2)cc1	/	-4	/	21*	-5
Cc1ccc(S(=O)(=O)Nc2ccc(C(OC(=O)c3ccccc3[N+](=O)[O-])(C(F)(F)F)C(F)(F)F)cc2)cc1	31*	/	8	/	/
CCN(CC)CCNC(=O)c1ccc(NC(=O)c2ccc(-n3cncn3)c([N+](=O)[O-])c2)cc1	/	-1	-3	-3	100*
